Records with an inconclusive call do not appear. The source made the active and inactive calls. The call rests on the fitted dose curve; in most records, active means well fitted inhibition curve with a large enough effect in the repeat runs; inconclusive means weak or mixed curves, or effect the other way; inactive means no such curve, though single readings can be large or run the other way.
target: Nuclear receptor subfamily 1 group I member 3 (Homo sapiens) (UniProt Q14994); assay: qHTS assay to identify small molecule antagonists of the constitutive androstane receptor (CAR) signaling pathway (AID 1224838); conditions: HepG2-CYP2B6-hCAR luciferase, CITCO-stimulated, 24 h; series mostly up to 92.4 µM; activity, negative = inhibition: at the top concentration;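 further: HepG2 cells stably expressing hCAR with CYP2B6 luciferase reporter stimulated by CITCO; nearly all actives have a fitted effect of over 40% in size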
Text: U.S. Tox21 Program National Center for Advancing Translational Sciences [NCATS] NIH Chemical Genomics Center [NCGC] U.S. Environmental Protection Agency [EPA] National Institutes of Environmental Health Sciences [NIEHS] National Toxicology Program [NTP] U.S. Food and Drug Administration [FDA] Tox21 Assay Overview: The constitutive androstane receptor (CAR) is a nuclear receptor which regulates multiple drug metabolizing enzymes (DMEs) and transporters. Activating CAR will generally increase the transcription and subsequent translation of CYP2B6 and CYP3A4. These two DMEs represent about 50% of the drug metabolizing potential in the body. When CAR is deactivated, the metabolizing potential in the body will decrease, subsequently increasing the toxicity in the body or lowering the therapeutic potential of a pro-drug. Recently, there have also been studies performed indicating CARs role in energy metabolism and cancer therapy. Therefore, inhibiting CARs activity could have a potential effect on diabetes and cancer. Identifying environmental toxins and compounds which modulate CAR, through the use of the Tox21 10K compound collection, will be an important step in determining the toxicity and potential therapeutic effects these factors will have on the human body.
Tox21 Assay Protocol Summary: A double-stable (hCAR and CYP2B6-2.2kb) transfected cell line, derived from human hepatoma (HepG2) cells, was utilized for the duration of the quantitative high-throughput screens. The HepG2-CYP2B6-hCAR cells suspended in DMEM culture medium supplemented with 10% FBS, 5 ug/mL blasticidin, 0.5 mg/mL geneticin, 100 U/mL penicillin and 100 ug/mL streptomycin were dispensed at 2500 cells/4 uL/well in 1536-well white solid bottom plates using a Multidrop Combi. After the assay plates were incubated at 37 C/5% CO2 for 4 hrs, 23 nL of compounds at 15 concentrations (from 5-48 columns) or positive control (from 1 to 4 columns) were transferred to the assay plates using a Pintool station. One uL of CITCO, was added using a Flying Reagent Dispenser to generate a final concentration of 50 nM CITCO inside each well. After a 24 hr incubation period at 37 C/5% CO2, four uL of ONE-Glo reagent was added into the assay plates using a Flying Reagent Dispenser. After a 30 min incubation period at room temperature, the luminescence intensity in the assay plates was measured using a ViewLux plate reader.
On the % scale 0 is the no-effect control and ±100 the full control effect.

Chain of Nuclear receptor subfamily 1 group I member 3 (Homo sapiens) (Q14994 whole entry, looked up): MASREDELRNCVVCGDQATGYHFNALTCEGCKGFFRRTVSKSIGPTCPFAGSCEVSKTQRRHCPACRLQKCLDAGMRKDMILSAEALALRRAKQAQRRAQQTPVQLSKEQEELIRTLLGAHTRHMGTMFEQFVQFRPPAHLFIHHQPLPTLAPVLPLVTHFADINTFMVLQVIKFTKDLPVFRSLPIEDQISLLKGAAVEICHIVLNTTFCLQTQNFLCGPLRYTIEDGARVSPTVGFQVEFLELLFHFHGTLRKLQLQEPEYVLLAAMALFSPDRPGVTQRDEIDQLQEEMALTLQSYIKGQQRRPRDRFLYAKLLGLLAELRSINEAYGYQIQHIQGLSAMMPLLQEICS

SMILES | activity, negative = inhibition
CC(C)(N)Cc1ccc(Cl)cc1 | -8.05% [at 42.5 µM] (inactive)
O=c1[nH]c2ccccc2n1C1CCNCC1 | -8.35% [at 42.5 µM] (inactive)
O=C(O)c1c(Cl)ccc2cc(Cl)cnc12 | 25.6% (inactive)
NC(=O)CS(=O)C(c1ccccc1)c1ccccc1 (stereo not given) | -12.8% [at 42.5 µM] (inactive)
CCOC1Oc2ccc(OS(C)(=O)=O)cc2C1(C)C (stereo not given) | 107% (inactive)
CON(C)C(=O)Nc1ccc(Br)cc1 | 96.7% (inactive)
[O-][Br+2]([O-])O | -1.8% [at 42.5 µM] (inactive)
COC(=O)c1ccc(CBr)cc1 | 168% (inactive)
CCOC(=O)Nc1cccc(OC(=O)Nc2ccccc2)c1 | 207% (inactive)
O=C(Cl)c1ccccc1 | 4.28% (inactive)
CCCC(C)C1(CC)C(=O)N=C(S)NC1=O (stereo not given) | 4.12% [at 42.5 µM] (inactive)
COC(=O)c1ccccc1CS(=O)(=O)NC(=O)Nc1nc(OC)cc(OC)n1 | 4.79% (inactive)
CCN(CC)C1CCCCC1 | 5.81% (inactive)
CC(C)(C)C(=O)Cl | -0.33% (inactive)
CN(CCO)CCO | 27.2% (inactive)
Cc1ccc(S(=O)(=O)N[C@@H](CCCCN)C(=O)CCl)cc1 | 9.85% [at 42.5 µM] (inactive)
CCC(=O)c1ccc(Cl)cc1 | -1.54% (inactive)
CCOC(=O)CCl | -0.235% (inactive)
COc1ccc(C=O)cc1O | 30.3% (inactive)
O=C1CC(=O)NC(=O)N1 | -1.85% (inactive)

SMILES | activity, negative = inhibition
Oc1ccc(Cc2ccc(O)cc2)cc1 | 114% (inactive)
COc1ccc(CN2CCNCC2)c(OC)c1OC | -20.4% [at 42.5 µM] (inactive)
CC[C@H](N)c1ccccc1 | -10.4% (inactive)
c1ccc2c(c1)CCNC2 | -7.35% (inactive)
O=S1(=O)OCCO1 | 9% (inactive)
CC#Cc1cc(C)nc(Nc2ccccc2)n1 | 220% (inactive)
O=[N+]([O-])c1cccc(CCl)c1 | 12.5% (inactive)
C#CC(C)(C)O | -1.46% (inactive)
CCCC[N+](=O)[O-] | -4.52% (inactive)
COc1cc(CC(C)N)cc(OC)c1OC (stereo not given) | 7.86% (inactive)
CCc1cc(OC)c(C[C@H](C)N)cc1OC | 25.1% (inactive)
CC(Cc1ccccc1)NCCCCl (stereo not given) | 9.2% [at 42.5 µM] (inactive)
c1cncc([C@@H]2CCCCN2)c1 | 17.4% (inactive)
Cc1cc(OC(=O)N(C)C)nn1C(=O)N(C)C | -0.567% (inactive)
OP(O)c1ccccc1 | 0.441% (inactive)
CC(C)(C1CCC(O)CC1)C1CCC(O)CC1 (stereo not given) | 45.4% (inactive)
Cc1ccc2c(c1)C1CN(C)CCC1N2 (stereo not given) | 51% [at 19 µM] (inactive)
Brc1c(Br)c(Br)c(Br)c(Br)c1Br | -5.81% [at 8.39 µM] (inactive)
CC[C@@H](CO)NC(=O)[C@@H]1C=C2c3cccc4c3c(cn4C)C[C@H]2N(C)C1 | 52.8% [at 42.5 µM] (inactive)
C=CCN1CC[C@]23CCCC[C@H]2[C@H]1Cc1ccc(O)cc13 | -10.3% [at 42.5 µM] (inactive)

From PubChem BioAssay (Tox21)
